Compounds with a hit are over-represented: about 3.9% of the library has one in this group of screens.
BH1578 lux ind = inducers of Vibrio cholerae quorum light production without autoinducers | V. cholerae BH1578 lux reporter, luminescence, 6 h | activation, % at 18.7 µM | 350,000 compounds, 0.16% hits; in the data active = activation mostly above about 9.7%, no sharp cut-off
GDH-TPI counter = GDH-TPI coupled enzyme inhibition counter-screen | GDH-TPI coupled enzyme counterscreen, NADH absorbance | 360,000 compounds, 1.2% hits | inhibition, % at 4.8 µM; in the data active = inhibition above about 30%;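 also: 0% = DMSO wells and 100% = wells lacking the enzyme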
PrPC surface inh = cell surface PrPC inhibition, primary TR-FRET screen; TR-FRET read-out; 370,000 compounds, 0.43% hits; AID 720596; inhibition, % at 13.8 µM; P04156; in the data active = inhibition above about 24%; also: 0% = median of the test wells and 100% = reference compound wells
SARS 3CLpro inh = SARS-CoV 3CLpro protease inhibition; P0C6X7; recombinant SARS-CoV 3CLpro, quenched FRET peptide cleavage; inhibition, % at 6 µM; 290,000 compounds, 0.14% hits; in the data active = inhibition above about 12%
FBA Mtb inh = inhibits M. tuberculosis FBA enzyme; purified M. tuberculosis FBA, fluorescence read-out; inhibition, % at 1 µM; 360,000 compounds, 2.3% hits; AID 588726; in the data active = inhibition above about 27%;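 also: 0% = vehicle and 100% = reference inhibitor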
Target sequence (P9WQA3 whole entry, looked up): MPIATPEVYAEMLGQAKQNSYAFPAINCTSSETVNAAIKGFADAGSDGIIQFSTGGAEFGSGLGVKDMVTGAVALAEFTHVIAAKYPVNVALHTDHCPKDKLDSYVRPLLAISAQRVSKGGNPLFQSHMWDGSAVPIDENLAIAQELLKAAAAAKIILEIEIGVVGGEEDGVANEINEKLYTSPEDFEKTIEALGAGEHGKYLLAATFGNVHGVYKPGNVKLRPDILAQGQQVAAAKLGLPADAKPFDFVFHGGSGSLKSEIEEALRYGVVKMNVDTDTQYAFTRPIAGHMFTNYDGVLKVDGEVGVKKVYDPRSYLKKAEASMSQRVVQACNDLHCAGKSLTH
PrPC confirm = cell surface PrPC inhibition, TR-FRET confirmation. 1,500 compounds, 65% hits. inhibition, % at 13.8 µM. cell surface PrPC level. shares compounds with PrPC surface inh; in the data active = inhibition above about 25%
LD9 cytotox = kills or reduces viability of LD9 cells in PrPc counter-screen; shares compounds with PrPC surface inh; LD9 cells cytotoxicity, luminescence viability; inhibition, % at 13.8 µM; 1,500 compounds, 29% hits; AID 743201; in the data active = inhibition above about 9.5%
The depositor's hits bear a star.

`Cc1ccc(N2CCN(C(=O)c3cc(-c4ccc(F)cc4)[nH]c3C)CC2C)cc1` (centres undefined) gave BH1578 lux ind -8.3, GDH-TPI counter 12.9, PrPC surface inh 5.4, SARS 3CLpro inh 6.7 and FBA Mtb inh 0.5.
`CN1CCN(c2ncnc3c2ncn3[C@H]2CN(Cc3ccc(F)cc3)C[C@@H](CO)O2)CC1` gave BH1578 lux ind -0.3, GDH-TPI counter 0.9, PrPC surface inh -6.6 and FBA Mtb inh -1.3.
Screening O=c1c2ccccc2sc2ccccc12 returned BH1578 lux ind inactive, GDH-TPI counter -5.1, PrPC surface inh 2.1 and FBA Mtb inh 23.3.
CCOC(=O)C1=C[C@@H](C2CCCCC2)N(S(=O)(=O)c2ccc([N+](=O)[O-])cc2)[C@H]1c1ccccc1 was read as PrPC surface inh -5.2 and FBA Mtb inh -1.9.
`Cc1cc(Cl)c(S(=O)(=O)N2CCCC2)cc1OCC(=O)NC1CCCCC1` gave BH1578 lux ind -1.9, GDH-TPI counter -0.6, PrPC surface inh 25.9*, SARS 3CLpro inh 4.7, FBA Mtb inh 3.7, PrPC confirm 16.0 and LD9 cytotox 0.1.
For O=c1[nH]c2ccccc2cc1CN(CC1CCCO1)S(=O)(=O)c1ccc(Cl)cc1 (centres undefined) the results were BH1578 lux ind -0.2, GDH-TPI counter 5.0, PrPC surface inh 11.3, SARS 3CLpro inh -0.8 and FBA Mtb inh 2.0.
For Cc1cc(=O)oc2cc(OCCSc3nnc(-c4ccccc4)o3)ccc12 the results were BH1578 lux ind inactive, GDH-TPI counter 9.3, PrPC surface inh 0.1, SARS 3CLpro inh 5.2 and FBA Mtb inh 15.1.
COc1ccc(C(NC(C)=O)c2ccc3cccnc3c2O)c(OC)c1 (centres undefined) was read as BH1578 lux ind inactive, GDH-TPI counter 7.7 and FBA Mtb inh -0.1.
`O=C(O)CC(NC(=O)c1sc2ccccc2c1Cl)c1ccc(OC2CCCC2)cc1` (centres undefined) gave BH1578 lux ind -2.8, GDH-TPI counter -0.3, PrPC surface inh 31.2*, SARS 3CLpro inh 10.8, FBA Mtb inh -4.7, PrPC confirm 28.5* and LD9 cytotox -5.2.
For CC(C)OCCCNC(=O)c1cn(C)c2ccc(S(=O)(=O)N3CCCC3)cc2c1=O the results were BH1578 lux ind -2.1, GDH-TPI counter 6.0, PrPC surface inh 2.9, SARS 3CLpro inh -5.5 and FBA Mtb inh -2.8.
O=C(Nc1ccc(S(=O)(=O)C(F)F)cc1)c1cccc(S(=O)(=O)N2CCOCC2)c1 was read as BH1578 lux ind inactive, GDH-TPI counter 0.0, PrPC surface inh 28.6*, SARS 3CLpro inh 0.1, FBA Mtb inh 1.1, PrPC confirm 16.2 and LD9 cytotox 15.8*.
Screening Cc1cc([N+](=O)[O-])nn1Cc1ccc(C(=O)N/N=C/c2ccc(O)cc2O)cc1 returned BH1578 lux ind -0.1, GDH-TPI counter 43.6*, PrPC surface inh 31.9*, SARS 3CLpro inh 0.2, FBA Mtb inh -1.1, PrPC confirm 29.5* and LD9 cytotox 21.4*.
Screening CCn1ncc(-c2cc(C(=O)O)no2)c1C returned PrPC surface inh 5.4 and SARS 3CLpro inh 2.2.
For COC(=O)C1=CO[C@@H](C)[C@H]2CN3CCc4c([nH]c5ccccc45)[C@@H]3C[C@H]12 the results were BH1578 lux ind -0.8, GDH-TPI counter 1.4, PrPC surface inh 25.1*, FBA Mtb inh 6.8, PrPC confirm 16.0 and LD9 cytotox -2.0.
Screening COc1ccc2nc3cc(Cl)ccc3c(Nc3cc(CN4CCCC4)c(O)c(CN4CCCC4)c3)c2n1 returned BH1578 lux ind -0.3, GDH-TPI counter 22.3, PrPC surface inh 45.1*, SARS 3CLpro inh -8.2, FBA Mtb inh 4.8, PrPC confirm 41.7* and LD9 cytotox 36.8*.
CN1CCCN(C(=O)c2c(F)cccc2Cl)CC1 was read as BH1578 lux ind -0.3, GDH-TPI counter 0.0, PrPC surface inh 3.4, SARS 3CLpro inh 1.7 and FBA Mtb inh 0.9.
`O=C1NC(CCO)C(=O)NC1CCO` (centres undefined) gave BH1578 lux ind 7.1, GDH-TPI counter -0.8, PrPC surface inh -15.3 and FBA Mtb inh -2.6.

Assay outcomes from PubChem BioAssay.
